Results: PubChem BioAssay
Activity calls are given as the source filed them.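 The calls were made as follows, unless noted: active = hit in primary screen, with calcium signal over 5 SD above buffer well mean in both duplicates; inactive = the rest.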

Test: calcium flux activation in mu-opioid HEK293 cells, confirmation, counter-screen for TRPC4 activator project, cell-based, HEK293 mu-opioid receptor line (AID 449723);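 also: counter screen cells carry the mu-opioid receptor alone and lack TRPC4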
Conditions: Fluo-4 calcium fluorescence, at 10 µM; stronger effect = higher value

Row | SMILES | activation | outcome
1 | O=C(NC(=S)NNC(=O)[C@H]1C[C@@H]1c1ccccc1)c1cccc(F)c1 | 30.6% (active) | –
2 | NCCCn1c(C(=O)c2cc(Cl)c(N)c(Cl)c2)c2ccccc2[n+]1[O-] | – | inactive
3 | COC(=O)c1ccccc1N=Nc1c(N)[nH][nH]c1=O | – | inactive
4 | O=C(CNS(=O)(=O)c1ccc2ccccc2c1)NCCc1ccccn1 | – | inactive
5 | CC(c1cccnc1)N(CCN(C)C)C(=O)Nc1ccc(Cl)c(Cl)c1 (stereo not drawn) | – | inactive
6 | Cc1ccc(C(=O)NC(=S)NNC(=O)c2ccccc2)cc1 | 12.1% (active) | –
7 | C=CCn1c(CCNC(=O)c2ccco2)nc2ccccc21 | – | inactive
8 | CCOC(=O)[C@@H]1CCNC[C@@H]1c1ccccc1 | – | inactive
9 | Cc1sc2nc(CSc3ccccc3)nc(NCCN(C)C)c2c1C | – | inactive
10 | O=C(NCCc1cccc(Cl)c1)c1ccc(OC2CCN(Cc3ccccn3)CC2)cc1 | – | inactive
11 | CCOC(=O)C1(CCCc2ccccc2)CCN(Cc2cn(CC)nc2C)CC1 | – | inactive
12 | CCCN(CCC)CCCNC(=O)C1CCN(S(=O)(=O)c2cccc3nsnc23)CC1 | – | inactive
13 | CCN1C(=O)c2cccc3c(S(=O)(=O)Nc4ccccc4OC)ccc1c23 | – | inactive
14 | CCCN(CCC)CCCNC(=O)C1CCC(CNS(=O)(=O)c2cccc3nsnc23)CC1 (stereo not drawn) | – | inactive
15 | CCN1CCN(c2ccc(S(=O)(=O)N3CCCCC3)cc2NC(=O)C(C)Oc2ccc(F)cc2)CC1 (stereo not drawn) | – | inactive
16 | O=C(Nc1nnc(-c2ccccc2Cl)o1)c1nc2ccccc2s1 | 30.2% (active) | –
17 | COc1ccc(-c2nn(-c3ccccc3)cc2CNCc2cccnc2)c(F)c1 | – | inactive
18 | Cc1ccc2oc(=O)c3cnn(CC(=O)NC4CCN(Cc5ccccc5)CC4)c3c2c1 | – | inactive
19 | CCCCC(=O)NNC(=S)NC(=O)c1ccc(C)cc1 | – | inactive
20 | COc1cc(/C=C/C(=O)c2ccc3c(c2)OCO3)cc(Cl)c1O | 122% (active) | –

Row | SMILES | activation | outcome
21 | CN(C)C(CNC(=O)C1CC(=O)N(Cc2ccccc2)C1)c1ccccc1 (stereo not drawn) | – | inactive
22 | Cc1ccccc1OCC(=O)NNC(=S)NC(=O)c1ccco1 | – | inactive
23 | O=C(CCc1ccccc1)NNC(=S)NC(=O)c1ccc(Cl)cc1 | 28.6% (active) | –
24 | CN(CCOc1ccc(Cl)cc1)CC(O)c1ccccc1 (stereo not drawn) | – | inactive
25 | Cc1onc(-c2ccccc2)c1C(=O)NC(=S)NNC(=O)c1ccco1 | – | inactive
26 | CC(NCCC1(Cc2ccccc2Cl)CCOC(C)(C)C1)c1cccs1 (stereo not drawn) | – | inactive
27 | CN(C)C(CNC(=S)Nc1ccc(F)cc1)c1cccnc1 (stereo not drawn) | – | inactive
28 | O=C(COc1ccccc1)NNC(=S)NC(=O)c1ccc(Cl)cc1Cl | – | inactive
29 | CCN1CCN(c2c(S(=O)(=O)c3ccc(C)c(C)c3)cnc3ccc(F)cc23)CC1 | – | inactive
30 | COc1ccc(C(CNC(=O)c2cccc(NS(=O)(=O)c3ccc(C)c(F)c3)c2)N(C)C)cc1 (stereo not drawn) | – | inactive
31 | CCOC(=O)C1(CCOc2ccccc2)CCN(Cc2cnc(C)s2)CC1 | – | inactive
32 | COc1ccc(/C=C/CN2CCCC(C(=O)c3ccc(OC)c(F)c3)C2)cc1 (stereo not drawn) | – | inactive
33 | O=S(=O)(c1ccc(Cl)cc1)N1CCN2CCCC2C1 (stereo not drawn) | – | inactive
34 | OC(CNC1CCCc2ccccc21)COc1ccc2ccccc2c1 (stereo not drawn) | – | inactive
35 | Cc1ccc2[nH]c3c(=O)n(CCc4cnc[nH]4)cnc3c2c1 | – | inactive
36 | Cc1ccn2cc(CCNC(=O)C3CC=CCC3C(=O)O)nc2c1 (stereo not drawn) | – | inactive
37 | CCOC(=O)C1(CCOc2ccccc2)CCN(Cc2ccc(OC)c(O)c2)CC1 | – | inactive
38 | Cc1cc(OCCCn2ccnc2)cc(C)c1Cl | – | inactive
39 | CCn1cc(CN2CCCC(C(=O)Nc3ccc(-c4nc5ccccc5[nH]4)cc3)C2)c(C)n1 (stereo not drawn) | – | inactive

Test: calcium flux enhancement in mu-opioid HEK293 cells, confirmation, counter-screen for TRPC4 allosteric potentiator project, cell-based, HEK293 mu-opioid receptor line (AID 449724;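 active = calcium signal rise more than 3 SD above the low-dose agonist control mean, in both duplicate plates and the primary screen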;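 also: HEK293 cells carrying mu-opioid receptor only with no TRPC4 channel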)
Conditions: Fluo-4 calcium flux, at 10 µM, compound added before EC20 DAMGO stimulus; stronger effect = higher value

Row | SMILES | outcome
40 | O=C(NC(=S)NNC(=O)[C@H]1C[C@@H]1c1ccccc1)c1cccc(F)c1 | inactive
41 | NCCCn1c(C(=O)c2cc(Cl)c(N)c(Cl)c2)c2ccccc2[n+]1[O-] | inactive
42 | COC(=O)c1ccccc1N=Nc1c(N)[nH][nH]c1=O | inactive
43 | O=C(CNS(=O)(=O)c1ccc2ccccc2c1)NCCc1ccccn1 | inactive
44 | CC(c1cccnc1)N(CCN(C)C)C(=O)Nc1ccc(Cl)c(Cl)c1 (stereo not drawn) | inactive
45 | Cc1ccc(C(=O)NC(=S)NNC(=O)c2ccccc2)cc1 | inactive
46 | C=CCn1c(CCNC(=O)c2ccco2)nc2ccccc21 | inactive
47 | CCOC(=O)[C@@H]1CCNC[C@@H]1c1ccccc1 | inactive
48 | Cc1sc2nc(CSc3ccccc3)nc(NCCN(C)C)c2c1C | inactive
49 | O=C(NCCc1cccc(Cl)c1)c1ccc(OC2CCN(Cc3ccccn3)CC2)cc1 | inactive
50 | CCOC(=O)C1(CCCc2ccccc2)CCN(Cc2cn(CC)nc2C)CC1 | inactive
51 | CCCN(CCC)CCCNC(=O)C1CCN(S(=O)(=O)c2cccc3nsnc23)CC1 | inactive
52 | CCN1C(=O)c2cccc3c(S(=O)(=O)Nc4ccccc4OC)ccc1c23 | inactive
53 | CCCN(CCC)CCCNC(=O)C1CCC(CNS(=O)(=O)c2cccc3nsnc23)CC1 (stereo not drawn) | inactive
54 | CCN1CCN(c2ccc(S(=O)(=O)N3CCCCC3)cc2NC(=O)C(C)Oc2ccc(F)cc2)CC1 (stereo not drawn) | inactive
55 | O=C(Nc1nnc(-c2ccccc2Cl)o1)c1nc2ccccc2s1 | inactive
56 | COc1ccc(-c2nn(-c3ccccc3)cc2CNCc2cccnc2)c(F)c1 | inactive
57 | Cc1ccc2oc(=O)c3cnn(CC(=O)NC4CCN(Cc5ccccc5)CC4)c3c2c1 | inactive
58 | CCCCC(=O)NNC(=S)NC(=O)c1ccc(C)cc1 | inactive
59 | COc1cc(/C=C/C(=O)c2ccc3c(c2)OCO3)cc(Cl)c1O | inactive

Row | SMILES | outcome
60 | CN(C)C(CNC(=O)C1CC(=O)N(Cc2ccccc2)C1)c1ccccc1 (stereo not drawn) | inactive
61 | Cc1ccccc1OCC(=O)NNC(=S)NC(=O)c1ccco1 | inactive
62 | O=C(CCc1ccccc1)NNC(=S)NC(=O)c1ccc(Cl)cc1 | inactive
63 | CN(CCOc1ccc(Cl)cc1)CC(O)c1ccccc1 (stereo not drawn) | inactive
64 | Cc1onc(-c2ccccc2)c1C(=O)NC(=S)NNC(=O)c1ccco1 | inactive
65 | CC(NCCC1(Cc2ccccc2Cl)CCOC(C)(C)C1)c1cccs1 (stereo not drawn) | inactive
66 | CN(C)C(CNC(=S)Nc1ccc(F)cc1)c1cccnc1 (stereo not drawn) | inactive
67 | O=C(COc1ccccc1)NNC(=S)NC(=O)c1ccc(Cl)cc1Cl | inactive
68 | CCN1CCN(c2c(S(=O)(=O)c3ccc(C)c(C)c3)cnc3ccc(F)cc23)CC1 | inactive
69 | COc1ccc(C(CNC(=O)c2cccc(NS(=O)(=O)c3ccc(C)c(F)c3)c2)N(C)C)cc1 (stereo not drawn) | inactive
70 | CCOC(=O)C1(CCOc2ccccc2)CCN(Cc2cnc(C)s2)CC1 | inactive
71 | COc1ccc(/C=C/CN2CCCC(C(=O)c3ccc(OC)c(F)c3)C2)cc1 (stereo not drawn) | inactive
72 | O=S(=O)(c1ccc(Cl)cc1)N1CCN2CCCC2C1 (stereo not drawn) | inactive
73 | OC(CNC1CCCc2ccccc21)COc1ccc2ccccc2c1 (stereo not drawn) | inactive
74 | Cc1ccc2[nH]c3c(=O)n(CCc4cnc[nH]4)cnc3c2c1 | inactive
75 | Cc1ccn2cc(CCNC(=O)C3CC=CCC3C(=O)O)nc2c1 (stereo not drawn) | inactive
76 | CCOC(=O)C1(CCOc2ccccc2)CCN(Cc2ccc(OC)c(O)c2)CC1 | inactive
77 | Cc1cc(OCCCn2ccnc2)cc(C)c1Cl | inactive
78 | CCn1cc(CN2CCCC(C(=O)Nc3ccc(-c4nc5ccccc5[nH]4)cc3)C2)c(C)n1 (stereo not drawn) | inactive
